19 compounds from the supplement of paper PMC7156485 can be followed below.

SMILES strings stand for the structures. ± gives the standard deviation of the averaged measurements.

Conditions in all cases: concentration: 10 µM; 24 h
In experiment [1] the test system is HCC1569. Put plainly: cell number relative to DMSO (% of DMSO); higher = more cells (less growth inhibition / toxicity). In outline:
(§1)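 HCC1569 and TDF cells (800 per well, 384-well plates, RPMI with 10% FBS) were treated with compounds at 10 µM for 24 h at 37 °C, in triplicate. Cells were fixed in 3.7% formaldehyde and stained with a rabbit anti-H1.0 antibody, an AlexaFluor 647 secondary and DAPI; six fields per well were imaged at ×10. H1.0 nuclear intensity or cell number is expressed as percent of the plate DMSO control, taking the median of replicates. HCC1569 values were smoothed for positional effects.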

For experiment [2], the system named is TDF. The description is as above. In outline: as §1
Experiment [3] concerns TDF. Put plainly: H1.0 immunofluorescence intensity relative to DMSO (% of DMSO); higher = stronger H1.0 induction, active = 120 or more. In outline: as §1
Experiment [4] deals with HCC1569. Put plainly: H1.0 immunofluorescence intensity relative to DMSO (% of DMSO); higher = stronger H1.0 induction, active = 140 or more. In outline: as §1
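Throughout, for H1.0 immunofluorescence intensity relative to DMSO: TDF is a line of transformed human dermal fibroblasts of mesenchymal origin.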
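Throughout, for cell number relative to DMSO: TDF denotes transformed human dermal fibroblasts of mesenchymal origin.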

Regarding `O=C(NCCCCCCNC(=O)ON=C1CCCCC1)ON=C1CCCCC1`, the cell number in experiment [1] was 96.6; in experiment [2] it was 100. Also, the H1.0 immunofluorescence intensity in experiment [3] is 98 (inactive); in experiment [4], 97.1 (inactive).

Take `Cl.NC1(C(=O)O)CCCCC1` [1-Amino-1-cyclohexanecarboxylic acid hydrochloride]: the cell number in experiment [1] was found to be 100; in experiment [2] it was 106. Besides, the values for the H1.0 immunofluorescence intensity in experiment [3] and in experiment [4] were 95.3 (inactive) and 86.6 (inactive), respectively.

On to `O=C([O-])CCCc1ccccc1.[Na+]` [Sodium Phenylbutyrate], for which the cell number in experiment [1] is 103; in experiment [2], 106. For the same compound, the H1.0 immunofluorescence intensity in experiment [3] was 96.4 (inactive); in experiment [4] it was 97.7 (inactive).

As to `O=C(O)CNC(=O)C(CS)Cc1ccccc1` (racemic) [DL-Thiorphan], the cell number in experiment [1] amounted to 105; in experiment [2] it was 95.5. Moreover, the H1.0 immunofluorescence intensity in experiment [3] was 93.4 (inactive); in experiment [4] it was 96.1 (inactive).

Regarding `c1ccc(-c2ccc(C(c3ccccc3)n3ccnc3)cc2)cc1` (stereo unspecified) [Bifonazole], the cell number in experiment [1] was 101; in experiment [2], 98.2. The figures for the H1.0 immunofluorescence intensity in experiment [3] and in experiment [4] were 86.2 (inactive) and 122 (inactive), respectively.

Consider `COc1cccc(OC)c1OCCNCC1CSc2ccccc2O1.Cl` (stereo unspecified) [Benoxathian hydrochloride], for which the cell number in experiment [1] was determined as 91.4; in experiment [2], 108. For the same compound, the H1.0 immunofluorescence intensity was 91.8 (inactive) in experiment [3] and 92 (inactive) in experiment [4].

Turning to `CC(N)(Cc1ccc(O)cc1)C(=O)O` [L-alpha-Methyl-p-tyrosine], the cell number in experiment [1] amounted to 107; in experiment [2], 111. In addition, the H1.0 immunofluorescence intensity was 92.6 (inactive) in experiment [3] and 90.6 (inactive) in experiment [4].

Consider `CC(=O)NC(C(=O)O)C(C)(C)SN=O` (stereo unspecified) [S-Nitroso-N-acetylpenicillamine], for which the cell number was 105 in experiment [1] and 109 in experiment [2]. Besides, the values for the H1.0 immunofluorescence intensity in experiment [3] and in experiment [4] were 90.5 (inactive) and 96.7 (inactive), respectively.

As to `CCCCC1C(=O)N(c2ccccc2)N(c2ccccc2)C1=O` [Phenylbutazone], the cell number came out at 101 ± 1.3 in experiment [1] and 106 ± 10 in experiment [2]. The H1.0 immunofluorescence intensity in experiment [3] is 93.7 (inactive); in experiment [4], 97.5 (inactive).

As for `O=c1onc2n1-c1cc(Br)ccc1OC2`, the cell number is 97.4 in experiment [1] and 104 in experiment [2]. Further, the H1.0 immunofluorescence intensity is 94 (inactive) in experiment [3] and 96 (inactive) in experiment [4].

For `CCCCc1oc2ccccc2c1C(=O)c1cc(I)c(OCCN(CC)CC)c(I)c1.Cl` [Amiodarone.HCl], the cell number in experiment [1] turned out to be 99.7; in experiment [2] it was 105. For the same compound, the H1.0 immunofluorescence intensity is 93.8 (inactive) in experiment [3] and 110 (inactive) in experiment [4].

Regarding `O=C(Nc1ccc(Cl)cc1)Nc1cccc(-c2cccc(N3CCCC3)n2)c1`, the figures for the cell number in experiment [1] and in experiment [2] were 96 and 87.5, respectively. The H1.0 immunofluorescence intensity is 98.6 (inactive) in experiment [3] and 114 (inactive) in experiment [4].

With `OCC1OC(n2cnc3c(NCCc4ccccc4)ncnc32)C(O)C1O` (stereo unspecified) [N6-2-Phenylethyladenosine], the cell number in experiment [1] came out at 99.4; in experiment [2], 113. The H1.0 immunofluorescence intensity in experiment [3] is 87.8 (inactive); in experiment [4], 101 (inactive).

Take `COc1ccc(C=Cc2cc(O)cc(OC3OC(CO)C(O)C(O)C3O)c2)cc1O` (stereo unspecified) [Rhapontin]: the cell number amounted to 99.2 in experiment [1] and 104 in experiment [2]. The H1.0 immunofluorescence intensity in experiment [3] is 96 (inactive); in experiment [4], 83.7 (inactive).

Take `Cc1cc2nc(NCCCO)n(CC(=O)c3cc(C(C)(C)C)c(O)c(C(C)(C)C)c3)c2cc1C`: the cell number in experiment [1] came out at 67.9; in experiment [2], 78.5. The H1.0 immunofluorescence intensity in experiment [3] was 97.1 (inactive); in experiment [4] it was 173 (active).

Take `CC1CCC2(C(=O)O)CCC3(C)C(=CCC4C5(C)CC(O)C(O)C(C)(CO)C5CCC43C)C2C1C` (stereo unspecified) [Asiatic acid]: the cell number in experiment [1] is 104; in experiment [2], 99.6. Further, the H1.0 immunofluorescence intensity is 101 (inactive) in experiment [3] and 94.7 (inactive) in experiment [4].

Turning to `O=Nc1ccc2oc(=O)ccc2c1` [6-Nitroso-1,2-benzopyrone], the values for the cell number in experiment [1] and in experiment [2] were 100 and 103, respectively. Besides, the H1.0 immunofluorescence intensity is 92.2 (inactive) in experiment [3] and 101 (inactive) in experiment [4].

In the case of `CN1C(CC(=O)c2ccccc2)CCCC1CC(O)c1ccccc1.Cl` (stereo not drawn) [alpha-Lobeline hydrochloride], the cell number in experiment [1] turned out to be 99.3; in experiment [2] it was 108. Also, the H1.0 immunofluorescence intensity in experiment [3] was 93.7 (inactive); in experiment [4], 103 (inactive).

As for `Cl.O[Si](CCCN1CCCCC1)(c1ccc(F)cc1)C1CCCCC1` (stereo unspecified) [Hexahydro-sila-difenidol hydrochloride, p-fluoro analog], the cell number was determined as 97.5 in experiment [1] and 88.2 in experiment [2]. For the same compound, the H1.0 immunofluorescence intensity is 102 (inactive) in experiment [3] and 105 (inactive) in experiment [4].
